Test results taken from ChEMBL document CHEMBL3433997, “St. Jude Leishmania screening dataset” (2016).

target: Glucose transporter (Leishmania mexicana) (UniProt O61059); assay: ST_JUDE_LEISH: Cytotoxicity at 2uM final concentration against transgenic Leishmania Mexicana promastigotes LmGT2 that are glucose transport deficient and complemented with the L. Mexicana glucose transporter 2. Activity is measured by DNA content using SYBR green in vitro; assay type: functional

SMILES	inhibition [%]
COc1ccc(Cl)cc1-c1nc(C(=O)NCCN2CCCCC2)c(C)s1	5.49
CCCN1CCN(Cc2ccc(C(=O)Nc3ccc(Cl)cc3)cc2)CC1	4.34
C[C@@H](N/C(=N\c1ccc(-c2ccccc2)cc1)Nc1ccc(C#N)cc1O)c1ccc(Br)cc1	2.66
CC(C)C[C@H](NC(=O)c1cccc(F)c1)C(=O)N[C@H](/C=N/NC(=O)c1ccccc1)CCc1ccccc1	0.18
COc1cc(OC)cc(-c2nn(-c3ccc([N+](=O)[O-])cc3Cl)c(=S)n2CC2CCCO2)c1 (configuration not stated)	2.53
CN(c1ccc2c(c1)nc(NCc1ccc(F)cc1)n2C)c1ccnc(Nc2ccc(CS(C)(=O)=O)cc2)n1	-1.02
O=C(C=Cc1ccc(Cl)c(Cl)c1)NCCCCCN1CCC(CCNS(=O)(=O)c2ccc(F)cc2)CC1	4.55
CN(C)CCOc1cc(NC(=O)Nc2ccc(Cl)cc2C(F)(F)F)ccc1I	-3.2
O=C(Nc1ccc2c(ccn2C2CCCN(Cc3cc(F)cc(F)c3F)CC2)c1)c1ccco1 (configuration not stated)	2.17
O=[N+]([O-])c1cccc(C=NNc2nc(=Nc3ccccc3)[nH]c(=Nc3ccccc3)[nH]2)c1	-0.18
Cn1nc(C(F)(F)F)cc1-c1ccc(C(=O)Nc2ccc3c(c2)CNCC3(C)C)s1	2.34
CN1CCN(Cc2cccc(Nc3nccc(Nc4ccc(Oc5ccccc5)cc4)n3)c2)CC1	5.8
COc1ccccc1C(=O)C1CCCN(C(=O)c2ccccc2C(F)(F)F)C1 (configuration not stated)	9.65
CN(C)C(C)(C)CN(Cc1ccc(-c2ccc(C(F)(F)F)cc2)cc1)C(=O)Cn1c(CCc2cccc(F)c2F)nc(=O)c2ccccc21	0.79
CCCN(CCC)CCCOc1ccc(C(=O)c2c(-c3ccc(OCCCN(CCC)CCC)cc3)oc3ccc(Cl)cc23)cc1	31.1
CN(C)Cc1cccc(-c2ccc(NC(=O)c3ccc4c(=O)n(Cc5cnn(C)c5)cnc4c3)cc2)c1	4.86
N=C(N)NC(=O)Nc1cc(Cl)c(Cl)c(Br)c1	2.08
O=C(NC(CCCN1CCC2(CC1)OCc1ccccc12)c1ccc(Cl)c(Cl)c1)c1cc(C(F)(F)F)cc(C(F)(F)F)c1 (configuration not stated)	-2.79
Fc1ccc(-c2oc(C3CCN(CCc4ccc(-c5noc(=S)[nH]5)cc4)CC3)nc2COCC(F)(F)F)cc1	8.14
CC(C)C1=CC(=NOS(=O)(=O)c2ccccc2)C=C(C(C)C)C1=O	-0.38
Cn1cnc(CCNC(=O)c2ccc(-c3ccc(-c4nc5cc(F)ccc5[nH]4)cc3)cc2)c1	4.84
COc1cc2nc(NCc3ccc(S(N)(=O)=O)cc3)nc(Nc3ccc(Oc4ccccc4)cc3)c2cc1OC	3.67
CCC(C)OC(=O)C1=C(C)NC2=C(C(=O)CC(c3ccc(OC)c(OC)c3)C2)C1c1cccc(O)c1 (configuration not stated)	1.16
N=C(Nc1ccccc1)Nc1cccc(Cc2ccc([N+](=O)[O-])cc2)n1	0.1
CCC(C)NS(=O)(=O)c1ccc2nc(Nc3cccc(SC)c3)n(C(C)C(C)C)c2c1 (configuration not stated)	3.8
CCCCCCN1CCCN(Cc2ccc(C(=O)Nc3ccc(F)c(F)c3)cc2)CC1	12.9
c1cc(CNCCc2ccncc2)cc(-c2cccc(-c3nc4ccccc4[nH]3)c2)c1	10
